Laboratory results from PubChem BioAssay (NCATS).
“And” between values parts separate entries of the source, which are not always exact repeats. Identical values can stand only once. Results filed as inconclusive are left out. A call without a number means that no potency is given here. A number with no mark means an inactive call. The source made the active and inactive calls. Unless noted, calls follow the shape of the dose curve; as a rule, active = well fitted curve in the direction sought with a large enough effect; inconclusive = small, poorly fitted or top-dose-only effect, or another doubt; inactive = no such curve, though single readings can be large; an effect the other way counts as inactive or inconclusive.

Key:
[1] = biological target: Luciferin 4-monooxygenase (Photinus pyralis) (UniProt P08659); assay: Biochemical firefly luciferase enzyme assay for NPC (AID 624030); also: nearly all actives have a fitted effect of over 70% in size; also: potency is read from the fitted curve at half-maximal effect
In short: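 Purified P. pyralis luciferase at 10 nM in 50 mM Tris Acetate (final), luminescence read within 5 minutes of enzyme addition to compounds. Activity normalised to PTC124 versus DMSO; concentration-response curves classed by r2, magnitude and activity.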

[2] = S16 Schwann cell viability assay (CellTiter-Glo assay) (AID 624031); also: nearly all actives have a fitted effect of over 70% in size; also: potency is read from the fitted curve at half-maximal effect
In short: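 Luminescent ATP read-out (CellTiter-Glo) after 24 h compound exposure of native S16 rat Schwann cells at 37 °C. Signals were normalized between cell-free wells and DMSO-treated cells, set as 0% activity.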

[3] = S16 Schwann cell PMP22 intronic element firefly luciferase assay (AID 624032); also: nearly all actives have a fitted effect of over 30% in size; also: potency is read from the fitted curve at half-maximal effect
In short: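 Rat S16 Schwann cells stably carrying firefly luciferase driven by a PMP22 intronic element, in 10% FBS, treated 24 h at 37 C. ONE-Glo luminescence normalized to PTC124 control and DMSO (0%); curves classed by r2, magnitude and activity.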

[4] = qHTS assay for small molecule agonists of the antioxidant response element (ARE) signaling pathway (AID 651741; active = well fitted activation curve with a large enough effect in the signal ratio; the % refers to the signal ratio; also: potency is read from the fitted curve at half-maximal effect)
In short: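 CellSensor ARE-bla HepG2 cells (2,000/well) carrying ARE-driven beta-lactamase, exposed 16 h at 37 C. LiveBLAzer B/G FRET substrate added for 2 h at room temperature; fluorescence intensity read.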

[5] = S16 Schwann cell PMP22 intronic element beta-lactamase assay (AID 624044; calls by dose curve; also: nearly all actives have a fitted effect of over 15% in size); details: S16 rat Schwann cells, PMP22 element beta-lactamase FRET, 24 h; ratio activity, negative = inhibition: at 38.3 µM (top of the series) unless noted
In short: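 Rat S16 Schwann cells with beta-Lac driven by a PMP22 intronic element, compound-treated 24 h at 37 °C. LiveBLAzer FRET B/G read: 460 nm normalized to potassium clavulanate vs DMSO; 535 nm FRET as viability; concentration-effect curves classified.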

Sequence of Luciferin 4-monooxygenase (Photinus pyralis) (P08659 whole entry, looked up): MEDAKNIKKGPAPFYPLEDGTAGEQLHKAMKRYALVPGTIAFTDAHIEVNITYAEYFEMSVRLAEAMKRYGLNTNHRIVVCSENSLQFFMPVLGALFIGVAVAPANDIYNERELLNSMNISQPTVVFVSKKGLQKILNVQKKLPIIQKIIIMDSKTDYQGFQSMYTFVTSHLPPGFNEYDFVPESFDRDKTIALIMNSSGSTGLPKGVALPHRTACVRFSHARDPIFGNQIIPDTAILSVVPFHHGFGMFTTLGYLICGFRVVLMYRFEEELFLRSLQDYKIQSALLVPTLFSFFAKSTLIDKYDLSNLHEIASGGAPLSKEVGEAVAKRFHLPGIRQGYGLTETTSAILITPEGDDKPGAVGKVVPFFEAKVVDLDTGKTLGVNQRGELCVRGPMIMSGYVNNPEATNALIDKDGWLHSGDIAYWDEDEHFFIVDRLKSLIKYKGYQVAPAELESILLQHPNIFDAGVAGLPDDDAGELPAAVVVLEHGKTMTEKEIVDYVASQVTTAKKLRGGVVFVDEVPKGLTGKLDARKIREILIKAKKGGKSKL

Compound	Potency [1]	Potency [2]	Potency [3]	Potency [4]	ratio activity, negative = inhibition [5]
OCl	inactive	inactive	inactive	inactive	–
C=CC(C)(O)CC/C=C(\C)CCC=C(C)C (configuration not stated)	inactive	inactive	–	–	-13.1% (active)
Oc1cccc(O)c1O	inactive	inactive	inactive	5.96 µM (active)	-1.18%
CC(CC=O)CCCC(C)(C)O (configuration not stated)	inactive	inactive	–	–	3.36%
NCC[C@H](O)C(=O)N[C@@H]1C[C@H](N)[C@@H](O[C@H]2O[C@H](CN)[C@@H](O)[C@H](O)[C@H]2O)[C@H](O)[C@H]1O[C@H]1O[C@H](CO)[C@@H](O)[C@H](N)[C@H]1O	inactive	inactive	–	–	-4.63%
COc1ccc(-c2noc(CC(=O)O)c2-c2ccc(OC)cc2)cc1	inactive	inactive	–	–	-1.01%
CCN(CC)CCC(=O)N1c2ccccc2Sc2ccc(C(F)(F)F)cc21	inactive	inactive	–	–	-1.58%
CSc1nc2cc(Oc3cccc(Cl)c3Cl)c(Cl)cc2[nH]1	inactive	inactive	–	–	-0.19%
CCCOC(=O)c1ccccc1O	inactive	inactive	–	–	5.82%
O[C@@H]([C@H](O)[C@H](O)CBr)[C@H](O)CBr	inactive	inactive	–	–	3.07%
CC1=CC(=O)NS(=O)(=O)O1	inactive	inactive	inactive	inactive	1.96%
OB(O)O	inactive	inactive	inactive	inactive	0.47%
Nc1nccs1	inactive	inactive	inactive	inactive	–
CCOc1ccc(NC(=S)Nc2ccc(OCC)cc2)cc1	inactive	inactive	–	–	-1.68%
O=C(/C=C/c1cccc(F)c1)NC1CC1	inactive	–	inactive	–	2.97%
CC1(C)S[C@@H]2[C@H](NC(=O)C3(N)CCCCC3)C(=O)N2[C@H]1C(=O)O	–	inactive	inactive	–	–
Oc1ccc(Cl)c2c1CCC2	inactive	–	–	–	-4.38%
CC(=O)N=c1sc(S(N)(=O)=O)nn1C	inactive	–	inactive	–	-0.416% [at 17.1 µM]
CN=C1C=CC(=C(c2ccc(N(C)C)cc2)c2ccc(N(C)C)cc2)C=C1	–	10.2 µM (active)	–	–	–
CCCCCCCCCCCC(=O)N(CCO)CCO	inactive	–	inactive	–	0%
C=C1C(CCl)(CCl)C2(Cl)C(Cl)C(Cl)C1(Cl)C2(Cl)Cl (configuration not stated)	inactive	–	36.1 µM (active)	37.6 µM (active)	-26.3%
O=C(O)[C@H]1CN(C/C=C/P(=O)(O)O)CCN1	–	inactive	inactive	–	–
OC/C=C/c1ccccc1	–	inactive	inactive	–	-1.9%
CC(C)(C)c1ccc2c(S(=O)(=O)O)c(C(C)(C)C)ccc2c1	–	inactive	inactive	–	-0.38%
c1ccc2c(c1)OCC(CN1CCCCC1)O2 (configuration not stated)	inactive	–	inactive	–	1.83%
S=C1SCN(Cc2ccccc2)CN1Cc1ccccc1	inactive	–	14.4 µM (active)	–	-11.2%
O=C(OCc1ccccc1)c1cccnc1	–	inactive	–	–	–
COc1cc(C)c(/C=C/C(C)=C/C=C/C(C)=C/C(=O)O)c(C)c1C	–	inactive	0.572 µM (active)	–	-28.2%

Compound	Potency [1]	Potency [2]	Potency [3]	Potency [4]	ratio activity, negative = inhibition [5]
CC(C)CCCCCCc1ccc(O)cc1	–	inactive	inactive	–	-8.37%
CCOC(=O)C1=C(COCCN)NC(C)=C(C(=O)OC)C1c1ccccc1Cl (configuration not stated)	inactive	–	inactive	–	-3.48%
C[C@H](O)CN(C)C	–	inactive	inactive	–	–
COC(=O)CCC[N+](C)(C)C	–	inactive	inactive	–	–
CC(=O)Oc1cccc2c1C(=O)c1c(OC(C)=O)cc(C(=O)O)cc1C2=O	–	inactive	inactive	–	0.316%
OCC(O)CO	inactive	–	inactive	–	2.96%
CN1C(=O)OC(C)(C)C1=O	–	inactive	inactive	–	–
CC1C(=O)CC2C3(C)CCC2(C(C)C(=O)O)C(=O)C13 (configuration not stated)	–	inactive	inactive	–	–
Nc1ccc(N=Nc2ccccc2)c(N)n1	10.2 µM (active)	–	inactive	19.3 µM (active) and 37.6 µM (active)	0.697%
CCOc1cc(-c2nccc3cc(OC)c(OC)cc23)cc(OCC)c1OCC	inactive	–	–	–	-11.1%
C[C@@](Cc1ccc(O)c(O)c1)(NN)C(=O)O	–	inactive	–	–	–
CN(C)C(=O)CCSC(SCCC(=O)O)c1cccc(/C=C/c2ccc3ccc(Cl)cc3n2)c1 (configuration not stated)	2.87 µM (active)	–	inactive	–	-0.229%
CCCCCCCCCCCCCCCCCCCCCC(=O)Nc1ccn([C@@H]2O[C@H](CO)[C@@H](O)[C@@H]2O)c(=O)n1	–	inactive	inactive	–	-0.57%
COc1ccc2c(=O)c(C)c(-c3ccccc3)oc2c1CN(C)C	–	inactive	inactive	–	-18.3%
CN(C)CCOc1ccc(/C(=C(/CCCl)c2ccccc2)c2ccccc2)cc1	inactive	–	–	–	-1.5%
O=C1CCC(=O)N1CO	–	inactive	inactive	–	–
CCC(O)c1ccccc1 (configuration not stated)	–	inactive	inactive	–	–
CCc1ccc(S(=O)(=O)O)cc1	–	inactive	inactive	–	-9.66%
CCN(CC)CCCC(C)Nc1cc(/C=C/c2ccccc2Cl)nc2cc(Cl)ccc12 (configuration not stated)	inactive	–	–	–	-1.08%
O=S(=O)(O)CC(S)CS (configuration not stated)	–	inactive	–	–	–
CCCCC/C=C\C/C=C\C/C=C\CCCCC(=O)O	–	inactive	inactive	–	-14.4%
CCN(CC)CCOc1ccccc1OC	–	inactive	inactive	–	-7.82%
C[C@H](N)C(=O)N[C@@H](C)P(=O)(O)O	–	inactive	inactive	–	4.18%
CC(CN(C)C)CN1c2ccccc2Sc2ccc(C(F)(F)F)cc21 (configuration not stated)	inactive	–	–	–	-9.58%
c1ccc2c(c1)Sc1ccccc1N2CCN1CCCC1	inactive	–	–	–	-1.68%
C=CCN1CCCC1CNC(=O)c1cc(S(N)(=O)=O)cc(OC)c1OC (configuration not stated)	–	inactive	inactive	–	1.62%
CCCCCCCCCCCCCCCCCC(=O)OCC(C)O (configuration not stated)	–	–	inactive	–	-0.254%
